A selection: hits, their analogues and other compounds. The true share with any hit is near 2.2%.
Ba/F3 V617F tox = reduced viability of JAK2V617F-dependent Ba/F3 cells, primary screen, JAK2V617F inhibitor project, cell-based, Ba/F3 EpoR-JAK2V617F, luminescence; actives 1.1% (n = 220,000); inhibition, % at 5.6 µM; ATP luminescence;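 active means inhibition above the campaign mean plus 3 SD over all tested compounds, cut at about 24% in these data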;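 further: cytokine-independent growth of Ba/F3 cells driven by EpoR plus mutant JAK2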
APP 5UTR inh = inhibitors of APP translation via 5'UTR reporter, primary screen, APP 5'UTR luciferase, SH-SY5Y cells | SH-SY5Y APP 5'UTR-luciferase reporter, luminescence | inhibition, % at 2 µM | actives 0.82% (n = 190,000) | AID 1285, 2008;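 active means inhibition above a set limit, derived from the sample mean plus 3 SD, cut at about 45% in these data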
aSyn 5UTR inh = MLPCN primary screen, SNCA 5' untranslated region; alpha-synuclein 5'UTR reporter, inhibitor activity; actives 0.82% (n = 300,000); inhibition, % (tested at 7.5 µM); in the data active means inhibition above about 60%;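 further: H4 neuroglioblastoma cells stably carrying SNCA 5'UTR luciferase fusion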
BaF3 parental = parental Ba/F3 cell viability inhibition, counter-screen for JAK2V617F inhibitor project, murine pro-B, CellTiter-Glo luminescence; actives 1.1% (n = 220,000); CellTiter-Glo ATP luminescence; inhibition, % at 5.6 µM;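 active means inhibition above a per-campaign cutoff, the mean inhibition of all tested compounds plus 3 SD, cut at about 27% in these data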
KLF5 inh = KLF5 expression inhibitors, primary screen, DLD-1 cells, luminescence. DLD-1 KLF5 promoter-luciferase reporter. inhibition, % at 5 µM. actives 0.23% (n = 290,000). AID 1700, 2009;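 active means inhibition above a per-plate limit of that plate's mean compound inhibition plus 3 SD, cut at about 60% in these data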;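 further: higher means less KLF5 promoter-driven luciferase light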
IEC-6 cytotox = cytotoxicity in IEC-6 intestinal epithelial cells, primary screen, cytotoxicity control for KLF5 inhibitor project, cell-based, luminescence | AID 1825, 2009 | inhibition, % at 5 µM | actives 0.78% (n = 290,000) | IEC-6 cytotoxicity, luminescence viability; in the data active means inhibition above about 22%
Large screens that a line does not name were inactive.

Cc1cccc(N2CC(O)(c3cccs3)[N+]3=C2CCCCC3)c1 (centres undefined)	Ba/F3 V617F tox 30, BaF3 parental 52
C/C(=N\NC(=O)c1cccc(Br)c1)c1ccccn1	aSyn 5UTR inh 108 (no result: Ba/F3 V617F tox, APP 5UTR inh, BaF3 parental)
CCOc1cccc(-c2c(C(=O)N/N=C(\C)c3ccccn3)nnn2-c2nonc2N)c1	aSyn 5UTR inh 90, IEC-6 cytotox 52 (no result: Ba/F3 V617F tox, APP 5UTR inh, BaF3 parental)
CC(=O)NC(c1ccc(C)cc1)c1cc([N+](=O)[O-])c2cccnc2c1O (centres undefined)	none
O=C(CNC(=O)c1sc2ccccc2c1Cl)NCc1cccc(C(F)(F)F)c1	none (no result: Ba/F3 V617F tox, APP 5UTR inh, BaF3 parental, KLF5 inh, IEC-6 cytotox)
O=C(NCCCN1CCOCC1)c1ccc(NC(=O)C2COc3ccccc3O2)cc1 (centres undefined)	BaF3 parental 90
CC(C)OC(=O)/C(C#N)=C/c1cn(C)c2ccccc12	none (no result: APP 5UTR inh)
CC(=O)Nc1c(O)c2cccc3c2n(c1=O)CCC3	none (no result: Ba/F3 V617F tox, APP 5UTR inh, BaF3 parental, KLF5 inh, IEC-6 cytotox)
Cc1ccccc1CNC(=O)C1CCN(c2nnc(N3CCCC3=O)s2)CC1	none (no result: Ba/F3 V617F tox, APP 5UTR inh, BaF3 parental)
O=c1c2cccc3c2c(nn1CN1CCOCC1)-c1ccccc1-3	BaF3 parental 28
Cc1ccnc(N2C(=O)c3cccc4c([N+](=O)[O-])ccc(c34)C2=O)c1	BaF3 parental 36.3
CCCOc1ccc(CNC(=O)C2CCN(C(=O)N3CCOc4ccccc43)CC2)cc1	none (no result: Ba/F3 V617F tox, APP 5UTR inh, BaF3 parental)
Cc1ccc2c(c1)C=CC(C)N2C(=O)c1ccccc1 (centres undefined)	none
CCc1noc(C)c1C(=O)Nc1nnc(CC(C)C)s1	none (no result: Ba/F3 V617F tox, APP 5UTR inh, BaF3 parental, KLF5 inh, IEC-6 cytotox)
O=P(O)(C(O)c1ccccc1)C(O)c1ccccc1 (centres undefined)	none (no result: Ba/F3 V617F tox, APP 5UTR inh, BaF3 parental, KLF5 inh, IEC-6 cytotox)
CCN1CCN(CCCNC(=O)c2ccc(/C=C3/Oc4ccccc4N(Cc4cccc(C)c4)C3=O)cc2)CC1	aSyn 5UTR inh 101.4 (no result: Ba/F3 V617F tox, APP 5UTR inh, BaF3 parental)
C/C(=N\NC(=O)c1cc(-c2cccs2)nc2ccccc12)c1ccccn1	APP 5UTR inh 71, aSyn 5UTR inh 79
Clc1ccc(Nc2ccccc2)nn1	none (no result: APP 5UTR inh)
CCC1Nc2ncnc(N3CCN(c4ccccn4)CC3)c2N(Cc2ccc(Cl)cc2)C1=O (centres undefined)	none (no result: Ba/F3 V617F tox, APP 5UTR inh, BaF3 parental, KLF5 inh, IEC-6 cytotox)
CCCc1n(CC(O)COC2CCCCC2)c2ccccc2[n+]1C (centres undefined)	Ba/F3 V617F tox 26, BaF3 parental 55
Cc1c(Cl)c([N+](=O)[O-])nn1Cc1ccc(C(=O)Nc2ccc(Cl)cn2)o1	none
CC(=O)N1CCc2cc(S(=O)(=O)CCC(=O)NCc3ccc(F)cc3)ccc21	none (no result: Ba/F3 V617F tox, APP 5UTR inh, BaF3 parental)
CC(=O)c1cn(CC(=O)Nc2c(C)cccc2C)c2ccccc12	Ba/F3 V617F tox 33, BaF3 parental 43
CCC/C=N/NC(=O)c1[nH]c2c([N+](=O)[O-])cccc2c1C	APP 5UTR inh 89.4
Cc1nnc(NC(=O)CSc2nnc(CC(=O)Nc3ccccc3Cl)n2C)s1	none (no result: Ba/F3 V617F tox, APP 5UTR inh, BaF3 parental)
CCOC(=O)C(C)/C(C)=N/NC(=O)c1cc2ccccc2cc1O (centres undefined)	aSyn 5UTR inh 62
C/C(=N/NC(=O)COc1cc(C)ccc1C(C)C)C(=O)O	APP 5UTR inh 82
CC1CCc2cccc3c2N1c1cc(C#N)c(C#N)cc1O3 (centres undefined)	aSyn 5UTR inh 71.4
COc1ccc(/C=C2\SC(=N)N(c3nccs3)C2=O)cc1OC	aSyn 5UTR inh 65
CCCNc1nc2c(c(=O)n(C)c(=O)n2C)n1Cc1ccc(F)cc1	BaF3 parental 36
CCOC(=O)COc1ccccc1/C=C\[N+](=O)[O-]	none
CN(Cc1cnn(C)c1)C(=O)C1CCC(=O)N(Cc2ccc(Cl)cc2)C1 (centres undefined)	none (no result: Ba/F3 V617F tox, APP 5UTR inh, BaF3 parental)
CC(C)CC(NC(=O)c1ccc(Cl)cc1)C(=O)OCC(=O)c1ccc2c(c1)NC(=O)CO2 (centres undefined)	aSyn 5UTR inh 96
Cc1cccc(C)c1NC(=O)C1CCCN1C(=O)Nc1cccc(F)c1 (centres undefined)	none (no result: Ba/F3 V617F tox, APP 5UTR inh, BaF3 parental)
CCCn1c(NCc2ccco2)nc2c1c(=O)n(C)c(=O)n2C	none
CCOC(=O)c1c(C)[nH]c2cc(Br)c(O)cc12	APP 5UTR inh 54.6
N/C(=N\NS(=O)(=O)c1ccccc1C(F)(F)F)c1ccccn1	none (no result: APP 5UTR inh)
Cc1ccc(NC(=O)Cc2sc(C)nc2-c2ccc(C)cc2)cc1	BaF3 parental 39.4
Cc1ccc(C(=O)/C=C\C(=O)c2ccc(C)cc2)cc1	APP 5UTR inh 88
C=CCc1cccc(/C=N/NC(=O)CNc2ccccc2)c1O	aSyn 5UTR inh 74
C=CCNC(=O)c1onc(CSc2ccc(Cl)cc2)c1C(=O)O	Ba/F3 V617F tox 49, BaF3 parental 35
CCOC(=O)c1c(S(=O)(=O)Nc2ccc(C)cn2)c(C)n(C)c1C	none (no result: Ba/F3 V617F tox, APP 5UTR inh, BaF3 parental)
CCN(CC)CCOC(=O)C(Cc1ccco1)Cc1cccc2ccccc12 (centres undefined)	aSyn 5UTR inh 104 (no result: Ba/F3 V617F tox, APP 5UTR inh, BaF3 parental, KLF5 inh, IEC-6 cytotox)
CC1C/C(=C/c2ccncc2)C(=O)/C(=C/c2ccncc2)C1 (centres undefined)	APP 5UTR inh 95
Cc1cc(C)n(-c2ccc3cccc(NS(C)(=O)=O)c3n2)n1	aSyn 5UTR inh 90
CNC(=O)COc1ccc(S(=O)(=O)Nc2ccc(C)cc2)cc1	none (no result: APP 5UTR inh)
[2H]c1c([2H])c([2H])c(-c2nc(N3CCCCCC3)sc2C(=O)c2ccccc2)c([2H])c1[2H]	BaF3 parental 95
O=C(CNC(=O)c1ccc(OC(F)F)cc1)Nc1cccc(S(=O)(=O)N2CCCC2)c1	none (no result: Ba/F3 V617F tox, APP 5UTR inh, BaF3 parental, KLF5 inh, IEC-6 cytotox)
Cc1ccc2nc(-c3ccc(NC(=O)CCS(=O)(=O)c4ccccc4)cc3)sc2c1	aSyn 5UTR inh 62
O=C(COc1ccc(Oc2ccccc2)cc1)NCc1cn2ccccc2n1	Ba/F3 V617F tox 31.1, aSyn 5UTR inh 62.4, BaF3 parental 26.6, IEC-6 cytotox 37.4
C/C(CC(=O)Nc1ccccn1)=N\NC(=O)c1ccccc1	none
O=C(O)c1[nH]c2ccc([N+](=O)[O-])cc2c1-c1ccccc1	none (no result: APP 5UTR inh)
N#Cc1c(-c2ccccc2)cc(-c2ccccc2)nc1SCCC(=O)O	none (no result: Ba/F3 V617F tox, APP 5UTR inh, BaF3 parental)
CCOc1ccccc1N1C(=O)c2ccc(S(=O)(=O)c3ccc(C(=O)O)cc3)cc2C1=O	none (no result: Ba/F3 V617F tox, APP 5UTR inh, BaF3 parental)
COc1cccc(C(=O)Nc2ccccc2OC(F)(F)F)c1	none
CN(C)C(=O)c1ccc(NC(=O)COC(=O)C2CCN(S(=O)(=O)c3ccc4c(c3)OCCO4)CC2)cc1	none (no result: Ba/F3 V617F tox, APP 5UTR inh, BaF3 parental, KLF5 inh, IEC-6 cytotox)
Cc1cccc(C)c1OCC(O)CN(Cc1ccccc1O)C1CCCCC1 (centres undefined)	aSyn 5UTR inh 62

Source: PubChem (several laboratories)
